# Laboratory results as given in PubChem BioAssay (Tox21).
# “And” between values parts separate entries of the source, which are not always exact repeats. Equal values may be shown once. Results filed as inconclusive are left out. A call without a number means that no potency is given here. The source made the active and inactive calls. The call rests on the fitted dose curve; in most records, active means well fitted cell-killing curve with a large enough effect in the repeat runs; inconclusive means weak or mixed curves, or effect the other way; inactive means flat fitted curve, though single readings scatter.
# Experiment: qHTS RealTime-Glo MT Cell Viability Assay in HEK293 cells - 8 hour (AID 1224887); further: nearly all actives have a fitted effect of over 50% in size
# Conditions: RealTime-Glo luminescence; series mostly up to 76.8 µM
# Text: U.S. Tox21 Program National Center for Advancing Translational Sciences [NCATS] NIH Chemical Genomics Center [NCGC] U.S. Environmental Protection Agency [EPA] National Institutes of Environmental Health Sciences [NIEHS] National Toxicology Program [NTP] U.S. Food and Drug Administration [FDA] Tox21 Assay Overview: Measure of cell viability is critical in the cell-base assay. Analysis of cell viability is necessary for the characterization of cell responses to cytotoxic drugs and environmental stress. A RealTime-Glo MT Cell Viability Assay to monitor cell viability in real time of continues cell culture during 40 hours of compound treatment was used to screen Tox21 10K library compounds in Hek293 cells. The RealTime-Glo MT Cell Viability Assay is a nonlytic, homogeneous, bioluminescent method to measure cell viability in real time using a simple, plate-based method. The assay involves adding NanoLuc luciferase and a cell-permeant prosubstrate to cells in culture. Viable cells reduce the proprietary prosubstrate to generate a substrate for NanoLuc luciferase. This substrate diffuses from cells into the surrounding culture medium, where it is rapidly used by the NanoLuc Enzyme to produce a luminescent signal. The signal correlates with the number of viable cells, making the assay well suited for cytotoxicity studies.
# Tox21 Assay Protocol Summary: The mixture of Hek293 cell suspension and reagents were dispensed at 600cells/6 ul/well in 1536-well tissue culture treated black solid bottom plates using a Multidrop dispenser. After the assay plates were incubated at a 37 C/5% CO2 incubator for 5 hours, 23 nL of compounds dissolved in DMSO, positive and negative controls was transferred to the assay plate by a pintool work station. The plates were incubated at 37 C for 40 hours. The luminescence intensity were measured at 0h, 8h, 16h, 24h, 32h and 40h time points using ViewLux plate reader during compound treatment.
# Potency means the concentration at half of the fitted maximal effect.
row,SMILES,Potency
1,CCOc1ccc(NC(C)=O)cc1,inactive
2,NC1CCCCC1,inactive
3,Cc1ccc(S(=O)(=O)O)cc1,inactive
4,Cn1c(=O)c2c(ncn2C)n(C)c1=O,inactive
5,NC(CO)(CO)CO,inactive
6,CC(C)C(=O)Nc1ccc([N+](=O)[O-])c(C(F)(F)F)c1,22.5 µM (active) and 21.9 µM (active) and 9.52 µM (active)
7,O=C1O[C@H]([C@@H](O)CO)C(O)=C1O,inactive
8,C[C@](N)(Cc1ccc(O)c(O)c1)C(=O)O,inactive
9,CCCCNC(=O)NS(=O)(=O)c1ccc(C)cc1,inactive
10,Cc1cccc(C)c1,inactive
11,CCCCCCCCCCCC[N+](C)(C)Cc1ccccc1,53.9 µM (active) and 59.7 µM (active)
12,CN(N=O)C(=O)N[C@@H]1[C@@H](O)[C@H](O)[C@@H](CO)O[C@@H]1O,inactive
13,CCOC(N)=O,inactive
14,O=C1NC(=O)C(c2ccccc2)(c2ccccc2)N1,inactive
15,CN(C)CCOC(C)(c1ccccc1)c1ccccn1 (stereo not given),inactive
16,Nc1c2c(nc3ccccc13)CCCC2,inactive
17,Nc1c(N=Nc2ccc(-c3ccc(N=Nc4cc(S(=O)(=O)O)c5ccccc5c4N)cc3)cc2)cc(S(=O)(=O)O)c2ccccc12,24.5 µM (active)
18,O=C(Nc1ncc([N+](=O)[O-])s1)c1cccs1,inactive
19,Cc1ncc([N+](=O)[O-])n1CCO,inactive
20,CCCCC(CC)C(=O)O (stereo not given),inactive

row,SMILES,Potency
1,CCCCC1(COC(=O)CCC(=O)O)C(=O)N(c2ccccc2)N(c2ccccc2)C1=O,inactive
2,NS(=O)(=O)O,inactive
3,C/C=C/C=C/C(=O)O,inactive
4,COc1ccc2cc(S(=O)(=O)N[C@H](CC(=O)N[C@H](Cc3ccc(CN4[C@H](C)CCC[C@@H]4C)cc3)C(=O)N(C)C(C)C)c3ccc4c(c3)OCO4)ccc2c1,46.3 µM (active)
5,Cc1c(C(=O)O)c(O)cc2c1C(=O)c1c(O)c([C@@H]3O[C@H](CO)[C@@H](O)[C@H](O)[C@H]3O)c(O)c(O)c1C2=O,inactive
6,NC(=O)n1c(O)c(C(=O)c2cccs2)c2cc(Cl)ccc21,inactive
7,CC/C(=C(\c1ccccc1)c1ccc(OCCN(C)C)cc1)c1ccccc1,39.2 µM (active) [middle of 4 runs]
8,O=C(O)c1ccccc1,inactive
9,C=C(C)C(=O)OCC(C)O (stereo not given),inactive
10,CCCCOC(=O)c1ccc(O)cc1,inactive
11,CCc1nc(N)nc(N)c1-c1ccc(Cl)cc1,inactive
12,CN1CCC[C@H]1c1cccnc1,inactive
13,Nc1ccc(S(N)(=O)=O)cc1,inactive
14,CCCc1cc(=O)[nH]c(=S)[nH]1,inactive
15,C=C1CC[C@H](O)C/C1=C\C=C1/CCC[C@]2(C)[C@@H]([C@H](C)CCCC(C)C)CC[C@@H]12,24.3 µM (active)
16,CN1CCc2cccc3c2[C@H]1Cc1ccc(O)c(O)c1-3,24.8 µM (active) and 14.5 µM (active)
17,CC1(C)O[C@@H]2C[C@H]3[C@@H]4CCC5=CC(=O)C=C[C@]5(C)[C@@]4(F)[C@@H](O)C[C@]3(C)[C@]2(C(=O)CO)O1,inactive
18,CS(=O)(=O)OCCCCOS(C)(=O)=O,inactive
19,CC(=O)C(=O)O,inactive
20,C1CCC(C(CC2CCCCN2)C2CCCCC2)CC1 (stereo not given),23.9 µM (active)
